Sampled rows, rich in hits. Any-hit rate of the full collection: about 5.4%.
HPGD inh: qHTS Assay for Inhibitors of HPGD (15-Hydroxyprostaglandin Dehydrogenase). 15-hydroxyprostaglandin dehydrogenase [NAD(+)] (Homo sapiens), P15428. purified HPGD, NADH fluorescence kinetic, PGE2 substrate. Potency, µM, for inactives: at the top dose activity change, negative = inhibition, hits mostly inhibitors. 150,000 compounds, 4.3% hits. AID 894, 2007; active = well fitted inhibition curve with a large enough effect, not every such curve was filed as active; inconclusive = small, poorly fitted or top-dose-only effect, or another doubt; inactive = no such curve, though single readings can be large or run the other way; note: potency is the fitted concentration of half-maximal effect
Target sequence (P15428 whole entry, looked up): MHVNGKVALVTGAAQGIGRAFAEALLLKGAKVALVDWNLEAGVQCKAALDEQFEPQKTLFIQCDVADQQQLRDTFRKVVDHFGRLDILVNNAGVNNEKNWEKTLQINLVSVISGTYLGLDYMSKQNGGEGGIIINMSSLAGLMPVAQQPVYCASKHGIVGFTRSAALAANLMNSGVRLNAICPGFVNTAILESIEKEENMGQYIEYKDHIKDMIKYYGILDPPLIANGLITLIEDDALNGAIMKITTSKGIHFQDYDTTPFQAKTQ
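NADH formation kinetics: reaction with 30 uM PGE2 and 1 mM NAD+ (final), 20 nM enzyme, Tris-HCl pH 8 with Tween 20, after 15 min compound preincubation at room temperature. Fluorescence change, last versus first of five reads.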
IMPase inh: qHTS Assay for Identifying the Cell-Membrane Permeable IMPase Inhibitors | 120,000 tested, under 10 active | CHO-M1 cells, IP1 accumulation, HTRF TR-FRET ratio | inhibition (IP1 accumulation), % at 46.1 µM | Inositol monophosphatase 1 (Rattus norvegicus), P97697; active = well fitted curve in the direction sought with a large enough effect in the signal ratio, not every such curve was filed as active; inconclusive = small, poorly fitted or top-dose-only effect, or a change in a side signal; inactive = no such curve, though single readings can be large or run the other way; the % refers to the signal ratio;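 note: cells stimulated with carbachol in lithium chloride buffer; plate controls were DMSO basal wells for no effect and reference inhibitor wells for full effect; higher means more IMPase inhibition seen as more IP1 and lower FRET ratio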
Target sequence (P97697 whole entry, looked up): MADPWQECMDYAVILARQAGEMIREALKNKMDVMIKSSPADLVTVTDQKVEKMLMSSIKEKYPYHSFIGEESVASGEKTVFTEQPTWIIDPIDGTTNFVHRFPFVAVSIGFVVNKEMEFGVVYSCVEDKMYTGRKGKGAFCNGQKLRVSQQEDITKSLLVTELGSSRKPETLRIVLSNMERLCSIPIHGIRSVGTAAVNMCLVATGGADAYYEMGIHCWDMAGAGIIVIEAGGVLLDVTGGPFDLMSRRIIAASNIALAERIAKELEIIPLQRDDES
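Seeded CHO-M1 cells were dosed with compound at up to 46 uM, stimulated with carbachol for 30 min, then lysed in IP-One detection reagents. Higher IP1 lowers the TR-FRET signal.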
ALOX12 inhib: qHTS Assay for Inhibitors of 12-hLO (12-human lipoxygenase); Polyunsaturated fatty acid lipoxygenase ALOX12 (Homo sapiens), P18054; purified 12-hLO, xylenol orange hydroperoxide absorbance; Potency, µM (highest dose often 57.1 µM), inactives show at the top dose activity change, negative = inhibition, usual class: inhibitors; 150,000 compounds, 0.12% hits; AID 1452, 2008; note: potency is the fitted concentration of half-maximal effect; nearly all actives have a fitted effect of over 55% in size
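Purified human 12hLO (150 nM), preincubated 15 min with compound, then 40 uM arachidonic acid for 30 min, room temperature, Hepes pH 7.0 with 0.01% Triton X-100. Hydroperoxide detected by ferrous iron/xylenol orange; 573/405 nm absorbance ratio gives reaction progress.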
PNC assembly inh: High Content Assay for Compounds that inhibit the Assembly of the Perinucleolar Compartment; 140,000 compounds, 3.1% hits; PC3M PTB-GFP, PNC prevalence imaging, 16 h; active compounds read low; AID 2417, 2010; activity change (PNC), negative = inhibition, % at 10 µM;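 active = readout at or below -70, meaning at least 70% loss of cells showing the perinucleolar compartment, a nuclear body marking cancer cells; inconclusive = readout between -30 and a set limit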;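 note: plate controls were DMSO wells for no effect and camptothecin positive control wells for full effect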
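PC3M cells stably expressing PTB-GFP, 750–1000 cells/well, treated 16 h at 37 °C with compound (23 nl of library stock), in duplicate. After paraformaldehyde fixation and Hoechst stain, imaged at 20x; PNC prevalence scored by image analysis.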
15-hLO-2 inh: qHTS Assay for Inhibitors of 15-hLO-2 (15-human lipoxygenase 2); Polyunsaturated fatty acid lipoxygenase ALOX15B (Homo sapiens), O15296; AID 881, 2007; purified 15hLO-2, xylenol orange hydroperoxide absorbance; Potency, µM (titrated, usually from 57.1 µM), without a hit: top-dose activity change, negative = inhibition, most hits filed as inhibitors; 110,000 compounds, 0.56% hits; note: potency is the fitted concentration of half-maximal effect; nearly all actives have a fitted effect of over 60% in size
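Screening format was qHTS against 50 nM purified 15hLO-2 in Hepes pH 7.5 with detergent. Activity follows hydroperoxide formation from 45 uM arachidonic acid, measured as 573:405 nm absorbance ratio of the ferric-xylenol orange complex.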
IMPase Li cell: qHTS Assay for Identifying the Cell-Membrane Permeable IMPase Inhibitors: Potentiation with Lithium | 210,000 compounds, 0.35% hits | CHO-M1 cells, IP1 TR-FRET (IP-One), carbachol + lithium | Potency, µM (doses to about 59.4 µM), inactives show at the top dose activity, negative = IMPase inhibition, hits mostly inhibitors;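 note: IP1 builds up when IMPase is blocked and the TR-FRET signal falls; potency is the fitted concentration of half-maximal effect; plate controls were basal vehicle for no effect and high inhibitor control for full effect; nearly all actives have a fitted effect of over 50% in size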
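Readout is a homogeneous TR-FRET IP1 immunoassay (Ex 320, Em 665 and 620), where raised cytosolic IP1 lowers signal. Cells were CHO-M1 treated 30 min at 37C with test compounds plus a little lithium; AC50 values came from Hill-equation fitting.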
* hit, by the source's call; ? = inconclusive; / = not tested or not shown; [ ] = another dose, or the depositor's remark. Unless noted, calls come from the whole dose curve; as a rule, active = well fitted curve in the direction sought with a large enough effect; inconclusive = small, poorly fitted or top-dose-only effect, or another doubt; inactive = no such curve, though single readings can be large; an effect the other way counts as inactive or inconclusive. Unless noted, % is set by controls: 0 for no effect and ±100 for the full control effect.

SMILES | HPGD inh | IMPase inh | ALOX12 inhib | PNC assembly inh | 15-hLO-2 inh | IMPase Li cell
COC(=O)c1c(NC(=O)COc2ccc(C)cc2Br)sc2c1CCCC2 | / | 4 | / | / | / | /
N/C(=N\OC(=O)c1ccc(Cl)cc1Cl)c1ccc(Cl)cc1 | 5µM* | 1 | 5% | 20 | 0% | -3%[38.3 µM]
CN1CCCN(C)C1c1cc([N+](=O)[O-])ccc1O | -9% | / | 0%[11.4 µM] | / | -5%[11.4 µM] | 1%
O=C(c1cnccn1)N1CCC2(CC1)CCN(c1cccc(-c3ccccc3)c1)CC2 | -8% | / | 5% | / | 8% | 7%
Nc1cc(S(N)(=O)=O)ccc1SSc1ccc(S(N)(=O)=O)cc1N | 5µM* | / | -28%[11.4 µM] | / | ? | 36%
COc1ccc(-n2nc(C(=O)NCc3ccco3)c3ccccc3c2=O)cc1 | ? | -7 | 8% | -84* | -6% | ?
CCCCN1C(=O)/C(=C2\SC(N3CCCCC3)=NC2=O)c2ccccc21 | 22µM* | 15 | -3% | -17 | -17% | 6%[38.3 µM]
CSc1nc(N)nc(SCC(=O)Nc2cccc(F)c2)c1C#N | 20µM* | 14 | -3% | -26 | / | 20%
Cc1cc(Nc2ccc(Cl)cc2)n(-c2cccc(Cl)c2)n1 | -17% | 2 | -13% | -3 | -3% | 41%[38.3 µM]
Nc1ncnc2nc(-c3ccc(N4CCOCC4)nc3)cc(-c3cccc(Br)c3)c12 | ? | / | -3% | / | 46% | -21%
Cc1ccc(S(=O)(=O)n2nc(-c3ccccc3)nc2NCc2ccccc2Cl)cc1 | / | 5 | / | / | / | /
Cc1ccc(/C=C(\C#N)C(=O)Nc2cccc(Br)c2)o1 | / | -16 | / | / | / | /
C=CCNC(=O)c1ccc(C)cc1Cl | 4µM* | 5 | 7% | 11 | 17% | -12%[38.3 µM]
Cc1cc(NC(=O)CSc2n[nH]c(N)n2)no1 | / | / | / | / | / | -4%
Cc1ccccc1NC(=S)NCCc1ccccc1 | 25µM* | / | ? | ? | / | 20%
O=C(CCCc1nc2ccccc2s1)NCc1ccccc1F | 32µM* | / | 1% | 3 | / | -1%
CN(C)c1ccc(/C=N\NC(=O)c2cnc3ccccc3c2)cc1 | -2% | / | 2%[11.4 µM] | / | -6%[11.4 µM] | 0%
O=C(O)c1ccc(NS(=O)(=O)c2ccc3nnn(O)c3c2)cc1 | -18% | 3 | 5% | -107* | -8% | 32%[38.3 µM]
O=C(NC1=NCCS1)c1sc2cc(F)ccc2c1Cl | -15% | -9 | 2% | 44 | / | -14%
O=S(=O)(Cc1ccccc1)c1nnnn1-c1ccccc1 | -20% | / | / | / | / | 32%
CCCCC(CC)CNC(=O)CCS(=O)(=O)c1cccc2nonc12 (centres undefined) | -7% | 14 | -1% | ? | -1% | 24%[38.3 µM]
CC(C)(C)Cn1c(=O)[nH]c(=O)c2cc([N+](=O)[O-])cnc21 | -18% | / | -3% | -114* | / | -1%
S=c1[nH]nc(-c2ccc3ccccc3n2)n1-c1ccccc1Cl | 10µM* | / | 4% | 1 | / | -7%
O=C(c1ccco1)N1CCC2(CC1)CN(c1ccccc1)C2 | -8% | / | -5% | / | -11% | -6%
Cc1nn(-c2ccccc2)c(N2CCCC2)c1/C=N/NC(=S)Nc1ccccc1F | ? | / | 3% | -86* | / | 15%
CCN(CC)C(=O)c1ccc(C(=O)c2ccccc2)cc1 | 1µM* | -3 | 7% | 41 | 1% | 22%[38.3 µM]
O=C(CSc1ncn[nH]1)c1ccco1 | 25µM* | 18 | -5% | -7 | / | 3%
Cc1c(Cc2ccccc2)sc(NC(=O)c2ccco2)c1C(N)=O | ? | 11 | 0% | -111* | / | 6%
